Source: PubChem
A selection: hits, their analogues and other compounds. The true share with any hit is near 3.8%.
Mtb FBA inh: Mtb FBA enzyme inhibitors, primary screen, biochemical, fluorescence, strain H37Rv; purified M. tuberculosis FBA, fluorescence read-out; inhibition, % at 1 µM; actives 2.3% (n = 360,000); AID 588726, 2011;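 also: 0% = vehicle and 100% = reference inhibitor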
Target sequence (P9WQA3 whole entry, looked up): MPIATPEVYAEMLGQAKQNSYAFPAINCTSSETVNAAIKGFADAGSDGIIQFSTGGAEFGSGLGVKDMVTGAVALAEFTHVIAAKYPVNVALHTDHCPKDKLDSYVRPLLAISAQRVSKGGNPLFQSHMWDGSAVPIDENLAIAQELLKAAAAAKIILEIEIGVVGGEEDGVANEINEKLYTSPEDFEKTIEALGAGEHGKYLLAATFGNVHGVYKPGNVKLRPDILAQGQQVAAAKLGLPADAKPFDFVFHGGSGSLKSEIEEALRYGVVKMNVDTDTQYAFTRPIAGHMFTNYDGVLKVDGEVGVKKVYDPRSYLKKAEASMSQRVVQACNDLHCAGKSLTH
Mtb hypoxia rep: PubChem AID 1159583; M. tuberculosis hypoxia-regulated fluorescent reporter, fluorescence; fluorescence inhibition, % (concentration not given with the values); actives 0.1% (n = 300,000); in the data active = fluorescence inhibition mostly above about 23%, no sharp cut-off; inactive = mostly below about 17%
PrPC TRFRET: inhibitors of human cell surface prion protein PrPC, primary screen, cell-based, TR-FRET. Major prion protein (Homo sapiens), P04156. TR-FRET read-out. inhibition, % at 13.8 µM. actives 0.43% (n = 370,000). AID 720596, 2013; in the data active = inhibition above about 24%; also: 0% = median of the test wells and 100% = reference compound wells
Yp Topo-I inh: Yersinia pestis topoisomerase I inhibitors, primary screen, biochemical, cleavage product accumulation, plate reader, single point | Y. pestis Topo-I cleavage product accumulation | actives 0.064% (n = 360,000) | activity, % at 10 µM | AID 504884, 2011 | DNA topoisomerase I (Yersinia pestis CO92); in the data active = activity above about 50%, passing the limit was not always enough
GDH-TPI counter-1: GDH-TPI coupling enzyme inhibitors, primary screen, artefact control for M. tuberculosis FBA inhibitor project, biochemical, absorbance, full deck; actives 1.2% (n = 360,000); inhibition, % at 4.8 µM; GDH-TPI coupled enzyme counterscreen, NADH absorbance; in the data active = inhibition above about 30%;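 also: 0% = DMSO wells and 100% = wells lacking the enzyme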
PrP UTR inh: inhibition of PrP 5' UTR reporter expression; cell-based PrP 5' UTR mRNA reporter, plate reader; inhibition, % (test concentration not listed); actives 0.35% (n = 340,000); AID 488862, 2010; in the data active = inhibition above about 52%; also: 0 = median of the neutral control wells
Mtb FBA confirm: M. tuberculosis aldolase blockers, biochemical, fluorescence, strain H37Rv, confirmation; purified M. tuberculosis FBA, fluorescence read-out; inhibition, % at 1 µM; actives 78% (n = 5,600); shares compounds with Mtb FBA inh;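 also: 0% = vehicle wells and 100% = reference inhibitor wells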
GDH-TPI counter-2: GDH-TPI coupling enzyme inhibitors, artefact control for M. tuberculosis FBA inhibitor project, biochemical, fluorescence, high throughput; inhibition, % at 1 µM; shares compounds with Mtb FBA inh; actives 81% (n = 5,600); GDH-TPI coupled enzyme counterscreen; in the data active = inhibition above about 10%
The depositor's hits bear a star; nt = not tested or not shown; + = active, no number. Rule as the data show it, unless noted: active = inhibition above about 27%; inactive = the rest.

SMILES	Mtb FBA inh	Mtb hypoxia rep	PrPC TRFRET	Yp Topo-I inh	GDH-TPI counter-1	PrP UTR inh	Mtb FBA confirm	GDH-TPI counter-2
Cc1ccc(-c2cc(-c3ccc(F)cc3)c(C#N)c(N)n2)o1	47*	-15	-7	-5	3	-8	+	173*
Cc1ccc(NS(=O)(=O)c2ccc(NC(=O)C(C)Sc3ccc(Cl)cc3)cc2)c(C)c1 (stereo unspecified)	81*	4	0	4	2	-11	2	-3
Cc1ccc2nc(-c3ccco3)c(Cc3cccc(F)c3)n2c1	31*	nt	6	nt	nt	nt	+	138*
COc1ccc(C=NNC(=O)c2cccc([N+](=O)[O-])c2)cc1O	nt	6	nt	nt	nt	nt	nt	nt
O=C(C(=CO)N=Nc1cccc(C(F)(F)F)c1)c1ccccc1	nt	2	nt	nt	nt	nt	nt	nt
Cc1ccc(-c2nc(CN(C)C)cc(CN(C)C)c2O)cc1	80*	nt	-5	-7	26	-2	5	-5
Cc1c(OC(C)C(=O)NCc2ccncc2)ccc2c3c(c(=O)oc12)CCC3 (stereo unspecified)	73*	8	0	14	12	0	83*	53*
CC(O)C1CNCCN1CCc1cc(C(F)(F)F)cc(C(F)(F)F)c1 (stereo unspecified)	nt	4	nt	nt	nt	nt	nt	nt
Cc1ccc(-c2cc(-c3ccc(C)cc3)[n+](-c3ccccc3)c(-c3ccc(C)cc3)c2)cc1	11	nt	nt	35	25	46	nt	nt
Cc1ccc2[nH]c3c(N4CCOCC4)ncnc3c2c1	82*	1	6	-8	21	-34	178*	145*
Cn1c2ccccc2c(=O)c2cc(C#CC3=CCCCC3)ccc21	86*	-3	-12	9	15	-3	151*	113*
CC(C(=O)N=Nc1c(O)[nH]c2ccccc12)n1cnc2ccccc2c1=O (stereo unspecified)	-1	14	-23	2	10	48	nt	nt
COc1cc2c(cc1OC)CC[N+](C)=C2	95*	nt	2	4	15	-10	111*	76*
COc1ccc(N(CC(=O)NN=Cc2ccc(OC)c(OC)c2)S(=O)(=O)c2ccccc2)cc1	nt	5	nt	nt	nt	nt	nt	nt
O=C1N/C(=N/N=Cc2ccc(O)cc2)SC1Cc1ccccc1 (stereo unspecified)	nt	-10	nt	nt	nt	nt	nt	nt
O=C(/C=C1\NC2(CCCC2)Cc2ccccc21)C(=O)NN=Cc1ccc(O)c(O)c1	nt	11	nt	nt	nt	nt	nt	nt
CC1(c2ccccc2)NC(=O)N(CC(=O)Nc2ccc3c(c2)OCO3)C1=O (stereo unspecified)	5	nt	6	2	6	-13	nt	nt
COc1cc2c(cc1OC)C(C)N(C(=O)c1cc3c(s1)-c1ccccc1OC3)CC2 (stereo unspecified)	59*	nt	7	23	19	-10	37*	33*
COc1ccccc1Sc1nc(-c2ccccn2)ncc1OC	2	1	10	14	1	-5	nt	nt
O=C(Nc1ccc(OCc2ccccc2)cc1)c1cccnc1	0	18	2	2	6	-42	nt	nt
CCOc1ccc(NC(=O)CCSc2ccc(C)cc2)cc1	1	nt	9	2	-8	-11	nt	nt
Cc1[nH]n2c(=O)cc(C(C)(C)C)nc2c1-c1ccccc1	50*	6	9	-4	15	23	3	-1
CCOc1ccc2[nH]c3c(NCC(C)C)ncnc3c2c1	77*	5	nt	-13	1	-19	126*	110*
CC1(C)OC(=CC=Nc2ccccc2)C=C(c2ccccc2)O1	nt	3	nt	nt	nt	nt	nt	nt
CCCCC(=O)NC(c1cccc([N+](=O)[O-])c1)c1ccc2cccnc2c1O (stereo unspecified)	-1	14	9	13	0	29	nt	nt
